# The OligoGym collection
# Biological target: AKR1C4
# Test: pooled miR-30 sensor sort-seq; sequence = guide strand
# Settings: shRNA
# Further: reference of the scale not given here.
row,Sequence,sensor-assay potency score (higher = more potent)
1,TTTGGTGACCTCTACAGCTCTG,0.239
2,TTGCTAAGGCACAAAGAACTGG,-0.934
3,ATATCCTCTGATGTCAACTGGA,-0.353
4,ATCATTTAGCTCTACACGCTGA,-0.425
5,TTTGTTTGTGTTTCTTTGCTAA,0.179
6,AACATATCGATAATTTCTGTTT,-1.09
7,TTGTTTGTGTTTCTTTGCTAAG,-1.47
8,TAGACCATCTAGAACTTTCATA,-0.398
9,TTGGTGACCTCTACAGCTCTGT,0.122
10,TTCTGTTTAGACCATCTAGAAC,-1.64
11,AATCCATGACAACATATCGATA,-1.75
12,TTCATCTTTTGGTAGTGGCGTC,-0.396
13,TACTTTTCCATTTTCATCTTTT,-0.351
14,TAAGGATGACATTCTACCTGGT,0.727
15,TTTCATATCCTCTGATGTCAAC,-1.3
16,TATCCTCTGATGTCAACTGGAA,-0.803
17,TTCAGTGAGCTTTCCAAGGCTG,0.323
18,AAAACCTGGATGTTCTCTCTGA,0.359
19,TTATTGTATAAATAAGCAGAAT,-1.48
20,TTGTGTTTCTTTGCTAAGGCAC,-0.225
21,TGGATAATCAGGATGGTCCATA,-1.08
22,TTGGTAGTGGCGTCTCACCTGG,-0.771

# Biological target: AKT3
# Test: as above
# Settings: shRNA
row,Sequence,sensor-assay potency score (higher = more potent)
1,TATAACAGTAGTCCACTGGAGA,-0.667
2,TATTGTAATAGTCTGAGCTGTA,0.29
3,TAGTCTGAGCTGTAAATTCTTC,-1.06
4,TAGTCCACTGGAGACATCTGAT,-0.68
5,TATCTTCTAACACCTCTGGTGC,-0.701
6,TTGTAGAAAGGTAACCTCCCAC,-0.166
7,TTTAAAAGGAGGTACAAGCTTT,-0.528
8,TTGTCTTTCTTTTATGATGGGT,-0.0312
9,TTATCATATACATCTTGCCAGT,-1.09
10,TTATCTTCTAACACCTCTGGTG,-0.243
11,TTATTGTAATAGTCTGAGCTGT,-0.326
12,TTTATCATATACATCTTGCCAG,0.12

# Biological target: ALAD
# Test: as above
# Settings: shRNA
row,Sequence,sensor-assay potency score (higher = more potent)
1,TACCACCTGACATCCTGCCTTG,-0.254
2,TGATGATGATGTCAGCACCTGC,-1.54
3,TCCTTGGGAACTCTGCTGGGGA,-1.34
4,TAGTGGGTGGAAGTAGCCGCTG,-1.31
5,AAGCTGGGCTTGACTTAGCTGC,-1.16
6,TCGTCCTTGGGAACTCTGCTGG,-1.05
